# Source: PubChem BioAssay (NCATS)
# Inconclusive results are not listed. Where a call stands in place of a potency, no number is given. Some compounds were tested as several samples or in several runs, with calls that do not always agree. A number with no mark means an inactive call. Active and inactive are the calls of the source. Calls follow the shape of the dose curve; as a rule, active = well fitted inhibition curve with a large enough effect; inconclusive = small, poorly fitted or top-dose-only effect; inactive = flat fitted curve, though single readings scatter.
# Tests used:
# PAD = test: qHTS profiling for inhibitors of Plasmodium falciparum proliferation (AID 504749); conditions: P. falciparum in erythrocytes, SYBR Green DNA, 72 h; series mostly up to 28.7 µM
# In short: (§1)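 Readout was DNA-dye fluorescence from lysed cultures, ex 485/em 535 nm. Parasitized red cells had grown 72 h with compound; data scaled between 0.29 uM artemisinin and DMSO wells and corrected using vehicle-only plates.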
# PC15 = test: as above; conditions: P. falciparum in erythrocytes, SYBR Green DNA, 72 h; series mostly up to 28.7 µM
# In short: as §1
# PC26 = test: as above; conditions: P. falciparum in erythrocytes, SYBR Green DNA, 72 h; series mostly up to 28.7 µM
# In short: as §1
# PC49 = test: as above; conditions: P. falciparum in erythrocytes, SYBR Green DNA, 72 h; series mostly up to 28.7 µM
# In short: as §1
# SC27B = test: as above; conditions: P. falciparum in erythrocytes, SYBR Green DNA, 72 h; series mostly up to 28.7 µM
# In short: as §1
# TAB109 = test: as above; conditions: P. falciparum in erythrocytes, SYBR Green DNA, 72 h; series mostly up to 28.7 µM
# In short: as §1
# TAB113 = test: as above; conditions: P. falciparum in erythrocytes, SYBR Green DNA, 72 h; series mostly up to 28.7 µM
# In short: as §1
# TAB165 = test: as above; conditions: P. falciparum in erythrocytes, SYBR Green DNA, 72 h; series mostly up to 28.7 µM
# In short: as §1
# CRL-7250 = normal cell line; test: Cytotoxic Profiling of Annotated Libraries Using Quantitative High-Throughput Screening (AID 1296008); conditions: Five cell lines viability, CellTiter-Glo ATP luminescence, 48-72 h; max response: active compounds read low
# In short: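 Cells exposed to compounds for 48 or 72 hr at 37 degrees Celsius. Viability read as ATP-coupled luminescence with CellTiter-Glo after 10 min at room temperature.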
# W2 = test: qHTS profiling for inhibitors of Plasmodium falciparum proliferation (AID 504749); conditions: P. falciparum in erythrocytes, SYBR Green DNA, 72 h; series mostly up to 28.7 µM
# In short: as §1
# Also: nearly all actives have a fitted effect of over 60% in size.
# Potency is read from the fitted curve at half-maximal effect.
smiles,measurement,setting,value
CCCCC(C)(O)C/C=C/[C@H]1[C@H](O)CC(=O)[C@@H]1CCCCCCC(=O)OC (some centres undefined),Potency,PAD,inactive
same,Potency,PC15,inactive
same,Potency,PC26,inactive
same,Potency,PC49,inactive
same,Potency,SC27B,inactive
same,Potency,TAB109,inactive
same,Potency,TAB113,inactive
same,Potency,TAB165,inactive
CC(C)=CCC[C@](C)(O[C@@H]1O[C@H](CO[C@@H]2OC[C@@H](O)[C@H](O)[C@H]2O)[C@@H](O)[C@H](O)[C@H]1O)[C@H]1CC[C@]2(C)[C@@H]1[C@H](O)C[C@@H]1[C@@]3(C)CC[C@H](O[C@@H]4O[C@H](CO)[C@@H](O)[C@H](O)[C@H]4O[C@@H]4O[C@H](CO)[C@@H](O)[C@H](O)[C@H]4O)C(C)(C)[C@@H]3CC[C@]12C,outcome,CRL-7250,inactive
CC1(C)CCC[C@@]2(C)[C@H]1[C@H](O)C=C1COC(=O)[C@@]12O,outcome,CRL-7250,inactive
CC1=CC(=O)CC(C)(C)C1(O)CCC(C)O (centres undefined),outcome,CRL-7250,inactive
COc1cc(N2CCC(O)CC2)ccc1Nc1cc(Nc2ccccc2S(=O)(=O)C(C)C)c2cc[nH]c2n1,Potency,CRL-7250,33100 nM (active)
same,max response,CRL-7250,-7.16%
C#CCOc1ccc2c(C)cc(=O)oc2c1,Potency,PAD,inactive
same,Potency,PC15,inactive
same,Potency,PC26,inactive
same,Potency,PC49,inactive
same,Potency,SC27B,inactive
same,Potency,TAB109,inactive
same,Potency,TAB113,inactive
same,Potency,TAB165,inactive
CNC(=O)COC(=O)NCCC1CCN(c2cccc(C)n2)CC1,max response,CRL-7250,-5.78%
O=C(COc1ccc(Cl)cc1)OCCNC12CC3CC(CC(C3)C1)C2,Potency,PAD,inactive
same,Potency,PC15,inactive
same,Potency,PC26,inactive
same,Potency,PC49,inactive
same,Potency,SC27B,inactive
same,Potency,TAB109,inactive
same,Potency,TAB113,inactive
same,Potency,TAB165,inactive
CC1(C)CCCC2(C)C3=C(C(=O)OC3O)C(O)CC12 (centres undefined),max response,CRL-7250,-10.8%
CC1=C2C(=O)O[C@@H](c3ccoc3)[C@]2(C)CCC1,max response,CRL-7250,-4.96%
same,outcome,CRL-7250,inactive
CC(C)N(C[C@H]1O[C@@H](n2cnc3c(N)ncnc32)[C@H](O)[C@@H]1O)C1CC(CCc2nc3ccc(C(C)(C)C)cc3[nH]2)C1 (some centres undefined),max response,CRL-7250,-0.229%
same,outcome,CRL-7250,inactive
Cc1nn(C)c2c1C(c1ccc(C(F)(F)F)cc1)C(C#N)=C(N)O2 (centres undefined),max response,CRL-7250,4.37%
same,outcome,CRL-7250,inactive
C=C1CC[C@H]2[C@@](C)(CCC[C@@]2(C)C(=O)O)[C@@H]1CCC(C)CCO (some centres undefined),max response,CRL-7250,-8.65%
COc1ccc(/C=C/C(=O)O[C@@H]2[C@@H](OC(C)=O)[C@@H](OC(C)=O)[C@H](O[C@H]3[C@@H]4C=CO[C@@H](O[C@@H]5O[C@H](CO)[C@@H](O)[C@H](O)[C@H]5O)[C@@H]4[C@@]4(CO)O[C@@H]34)O[C@H]2C)cc1O,max response,CRL-7250,3.11%
CC1=CC(=O)CC(C)(CO[C@@H]2O[C@H](CO)[C@@H](O)[C@H](O)[C@H]2O)C1(O)/C=C/C(C)=C/C(=O)O (some centres undefined),outcome,CRL-7250,inactive
CC1CCC(=O)CC(O)C(O)CC(=O)O1 (centres undefined),max response,CRL-7250,-5.97%
Nc1c(Br)cc(Br)cc1CNC1CCC(O)CC1 (centres undefined),Potency,PAD,inactive
same,Potency,PC15,inactive
same,Potency,PC26,inactive
same,Potency,PC49,inactive
same,Potency,SC27B,inactive
same,Potency,TAB109,inactive
same,Potency,TAB113,inactive
same,Potency,TAB165,inactive
COC(=O)[C@H]1[C@H]2C[C@@H]3c4[nH]c5ccccc5c4CCN3C[C@H]2C[C@@H](OC(=O)c2cc(OC)c(OC)c(OC)c2)[C@@H]1OC,Potency,PAD,251 nM (active)
same,Potency,PC15,447 nM (active)
same,Potency,PC26,269 nM (active)
same,Potency,PC49,251 nM (active)
same,Potency,SC27B,355 nM (active)
same,Potency,TAB109,398 nM (active)
same,Potency,TAB113,282 nM (active)
same,Potency,TAB165,178 nM (active)
same,Potency,W2,151 nM (active)
O=C(O)c1cc(O)c2c(c1)[O][Bi][O]2,Potency,PAD,inactive
same,Potency,PC15,inactive
same,Potency,PC26,inactive
same,Potency,PC49,inactive
same,Potency,SC27B,inactive
same,Potency,TAB109,inactive
same,Potency,TAB113,inactive
same,Potency,TAB165,inactive
same,Potency,W2,inactive
CCNC(=O)[C@@H]1CCCN1C(=O)[C@H](CCCN=C(N)N)NC(=O)[C@H](CC(C)C)NC(=O)[C@@H](Cc1c[nH]c2ccccc12)NC(=O)[C@H](Cc1ccc(O)cc1)NC(=O)[C@H](CO)NC(=O)[C@H](Cc1c[nH]c2ccccc12)NC(=O)[C@H](Cc1cnc[nH]1)NC(=O)[C@@H]1CCC(=O)N1,Potency,PAD,2240 nM (active)
same,Potency,PC15,3550 nM (active)
same,Potency,PC26,3380 nM (active)
same,Potency,PC49,2820 nM (active)
same,Potency,SC27B,6310 nM (active)
same,Potency,TAB109,4470 nM (active)
same,Potency,TAB113,8910 nM (active)
same,Potency,TAB165,3160 nM (active)
same,Potency,W2,849 nM (active)
Cc1ccccc1,Potency,PAD,inactive
same,Potency,PC15,inactive
same,Potency,PC26,inactive
same,Potency,PC49,inactive
same,Potency,SC27B,inactive
same,Potency,TAB109,inactive
same,Potency,TAB113,inactive
same,Potency,TAB165,inactive
same,Potency,W2,inactive
CO[C@H]1C[C@@H]2CC[C@@H](C)[C@@](O)(O2)C(=O)C(=O)N2CCCC[C@H]2C(=O)O[C@H]([C@H](C)C[C@@H]2CC[C@@H](OCCO)[C@H](OC)C2)CC(=O)[C@H](C)/C=C(\C)[C@@H](O)[C@@H](OC)C(=O)[C@H](C)C[C@H](C)/C=C/C=C/C=C/1C,Potency,PAD,1410 nM (active)
same,Potency,PC15,3160 nM (active)
same,Potency,PC26,2130 nM (active)
same,Potency,PC49,5010 nM (active)
same,Potency,SC27B,1410 nM (active)
same,Potency,TAB109,1780 nM (active)
same,Potency,TAB113,1120 nM (active)
same,Potency,TAB165,1120 nM (active)
same,Potency,W2,757 nM (active)
